Screening results: PubChem, several laboratories
In the library only some 1.8% were active in any assay of this set; here they are far more common.
GC-B act: GC-B (human) receptor activation; HEK293-GC-B cells, CNP EC30, cGMP TR-FRET; 0% at EC30 CNP, 100% saturating CNP; activation, % at 10 µM; P20594; hit rate 0.11% among 370,000;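 active = activation at 10 µM reaching about 35% in either raw or pattern-adjusted values, limit read from the data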
Exocytosis inh: blocks lytic granule exocytosis; TALL-104 LAMP-1 surface exposure, flow cytometry; cells stimulated with thapsigargin and PMA; inhibition, % at 10 µM; hit rate 0.66% among 360,000; AID 651702;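 active = inhibition above about 55%, limit read from the data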
Myeloid diff 2: compounds promoting myeloid differentiation | hit rate 1% among 360,000 | AID 624256 | calls only at 10 µM | ER-HoxA9 myeloid progenitors, lysozyme-GFP differentiation, flow cytometry;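 active = normalized GFP-positive differentiation at or above the plate's own cutoff, the solvent-only control mean plus 3 SD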;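 also: cells exposed to compound for four days before flow analysis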
GC-A act: GC-A (human) enzyme activation | P16066 | HEK293 GC-A cells, cGMP TR-FRET, EC30 ANP; 0% at EC30 ANP, 100% saturating ANP | activation, % at 10 µM | hit rate 0.14% among 370,000; in the data active = activation above about 40%
Target sequence (P16066 whole entry, looked up): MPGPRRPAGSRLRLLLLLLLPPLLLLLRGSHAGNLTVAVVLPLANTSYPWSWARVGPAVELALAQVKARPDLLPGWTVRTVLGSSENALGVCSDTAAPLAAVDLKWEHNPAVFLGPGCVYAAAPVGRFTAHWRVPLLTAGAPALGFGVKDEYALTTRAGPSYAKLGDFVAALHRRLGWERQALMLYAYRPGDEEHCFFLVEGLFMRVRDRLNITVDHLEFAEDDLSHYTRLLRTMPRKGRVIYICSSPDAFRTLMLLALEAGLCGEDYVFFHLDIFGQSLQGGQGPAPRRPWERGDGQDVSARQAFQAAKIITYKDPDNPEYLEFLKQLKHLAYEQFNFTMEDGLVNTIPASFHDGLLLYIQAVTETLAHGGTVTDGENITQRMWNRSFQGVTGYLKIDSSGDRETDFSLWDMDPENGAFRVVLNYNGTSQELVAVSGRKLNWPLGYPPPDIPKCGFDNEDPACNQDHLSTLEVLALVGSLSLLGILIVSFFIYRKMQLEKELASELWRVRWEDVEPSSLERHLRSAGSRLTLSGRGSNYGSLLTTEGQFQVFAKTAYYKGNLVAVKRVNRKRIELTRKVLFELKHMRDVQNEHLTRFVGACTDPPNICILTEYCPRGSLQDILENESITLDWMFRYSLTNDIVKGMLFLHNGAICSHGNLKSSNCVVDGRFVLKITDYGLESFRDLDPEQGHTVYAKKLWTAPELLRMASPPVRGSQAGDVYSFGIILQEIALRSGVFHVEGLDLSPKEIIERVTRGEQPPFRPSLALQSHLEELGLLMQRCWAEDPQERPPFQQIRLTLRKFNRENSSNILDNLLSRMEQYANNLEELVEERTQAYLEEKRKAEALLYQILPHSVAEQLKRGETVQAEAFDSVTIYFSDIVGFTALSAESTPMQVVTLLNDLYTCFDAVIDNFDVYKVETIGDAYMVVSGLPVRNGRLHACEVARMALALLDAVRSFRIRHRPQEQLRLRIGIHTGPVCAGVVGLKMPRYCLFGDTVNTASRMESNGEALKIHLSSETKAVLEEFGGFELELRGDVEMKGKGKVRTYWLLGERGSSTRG
* marks the source's active call; other numbers are inactive results; i = inactive; ? = inconclusive; / = no result shown; + = active, no number.

SMILES	GC-B act	Exocytosis inh	Myeloid diff 2	GC-A act
COc1ccc([C@H]2[C@H](C(=O)OC(C)(C)C)N3N=Cc4ccccc4C3C23C(=O)c2ccccc2C3=O)cc1OC (some centres undefined)	/	63*	i	/
C=CC(=O)N1C/C(=C/c2ccc(Cl)cc2)C(=O)/C(=C\c2ccc(Cl)cc2)C1	-3	86*	?	-6
CCN(C(=O)CSc1nnc(-c2cccnc2)n1Cc1ccco1)c1ccccc1	-4	/	/	-4
COc1cccc(CNC(=O)c2ccc(Cl)c(NC3=NC4CS(=O)(=O)CC4S3)c2)c1 (centres undefined)	-2	-6	?	-2
CCCCCn1nnnc1C1c2ccccc2OCC(=O)N1Cc1ccco1 (centres undefined)	1	/	/	-3
Cc1cccc(Nc2cc(C)nc3ccccc23)c1	-1	12	i	10
COCC#Cc1ccc(CC[C@H]2O[C@H]3CC[C@H](CO)O[C@H]3C[C@H]2n2cc(C(C)(C)O)nn2)cc1	4	/	/	6
CN1/C(=C/C=C(C#N)C#N)C=Cc2ccccc21	-3	-4	+	-6
COc1cc(CNc2ccc3[nH]c(=O)[nH]c3c2)cc(Br)c1OCc1ccc(F)cc1	-4	-14	+	-13
Nc1ccc(-n2cnc3cc([N+](=O)[O-])ccc32)cc1	3	-2	+	-1
CC(C)C[C@@H](CN1CCCC1CN1C(=S)NC[C@@H]1Cc1ccc(O)cc1)N1C[C@H](Cc2ccc(O)cc2)N(CC2CCCCC2)C1=S (some centres undefined)	3	57*	i	2
Cc1cc(NS(=O)(=O)c2cn(C)nc2C)no1	0	0	+	-1
CN(c1ccccc1)S(=O)(=O)c1ccc(NC(=O)CC(=O)c2ccccc2)cc1	3	5	+	0
COc1ccc(CN2CC(=O)N(c3ccc(Cl)cc3)C2=S)cc1OC	4	4	i	2
O=[N+]([O-])c1cc([N+](=O)[O-])c(Oc2c(F)cccc2F)cc1NN1CCCCC1	-4	78*	i	-1
Cc1ccc(-c2cc(C(=O)NCc3ccc4c(c3)OCO4)[nH]n2)c(O)c1C	-6	0	i	0
Cc1c(C(=O)O)sc2nc(-c3cccs3)cc(C(F)(F)F)c12	-2	9	i	-5
COC(=O)[C@]12C[C@H](CC(=O)N3CCCC3)C(=O)N(Cc3ccc(Cl)cc3Cl)C1=C[C@H](C(C)C)O[C@@H]2C1CC1	-17	/	/	-22
O=C(CCN1CCC2CCC(C2)C1)c1ccc(F)cc1 (centres undefined)	-3	-4	i	72*
COc1ccc(-c2[nH]ncc2-c2ccc(Cl)cc2)c(O)c1	-8	-2	i	19
CC(=O)NC(c1cc(Cl)c2ccccc2c1O)C(C)C (centres undefined)	1	2	+	-3
Cc1ccc(N(C(=O)Cn2nnc(-c3ccccc3F)n2)C(C(=O)NC2CCCC2)c2ccncc2)cc1 (centres undefined)	-3	-5	i	2
CCCCCCN1C=CC(=C/C=C(\C#N)C(=O)OCC)C=C1	-2	-3	i	-4
O=C(O)C1CC=CCC1C(=O)NCc1ccc2c(c1)OCO2 (centres undefined)	1	-1	+	2
O=C(Nc1ccc(Br)cc1F)c1nc[nH]c1C(=O)N1CCc2ccccc2C1	-3	-3	i	3
SMILES	GC-B act	Exocytosis inh	Myeloid diff 2	GC-A act
CC(C)(C)OC(=O)C(Oc1ccccc1[N+](=O)[O-])C(=O)OC(C)(C)C	1	3	i	1
COC(=O)CN(Cc1cn(Cc2ccccc2)nn1)S(=O)(=O)c1ccccc1Br	0	/	/	-6
CC(C)c1ccc(S(=O)(=O)c2nnn3c2nc(NCC2CCCO2)c2ccccc23)cc1 (centres undefined)	/	37	i	/
CCc1ccc(/C=C2/SC(=S)N(CCC(=O)Nc3ccc(C(=O)O)cc3)C2=O)cc1	-3	10	i	0
Cc1cc(C)c(C#N)c(SCCS(=O)(=O)c2ccc(Cl)cc2)n1	-3	4	i	-6
COC(=O)C1CN(Cc2ccccc2)CCS(=O)(=O)N1Cc1cn(Cc2ccc(C)cc2)nn1 (centres undefined)	-1	/	/	-1
Nc1nc(Nc2ccccc2)nc(NCc2ccco2)c1[N+](=O)[O-]	11	10	i	47*
Cc1ccc2nc(N(CCN3CCOCC3)C(=O)CCS(=O)(=O)c3ccccc3)sc2c1	-7	13	i	4
O=C1OC(Nc2ccc3c(c2)OCO3)c2ccccc21 (centres undefined)	1	1	+	1
COc1cccc(CC2(CO)CCN(C(=O)NCCc3ccccc3)CC2)c1	-1	0	+	-3
O=C(Nc1cccc([N+](=O)[O-])c1)c1ccc2c(c1)C(=O)N(c1ccccn1)C2=O	10	5	i	42*
C#CCOCCOCCOCCNc1nc(N2CCN(C(=O)[C@H]([C@@H](C)O)n3cc(CCCCN)nn3)CC2)nc(N2CCN(C(=O)[C@H](C)n3cc(CCC(=O)O)nn3)CC2)n1	6	-3	i	5
